SMILES strings stand for the structures. Records with an inconclusive call do not appear. Where a call stands in place of a potency, no number is given. The source made the active and inactive calls. Calls come from the whole dose curve; as a rule, active = well fitted inhibition curve with a large enough effect in the repeat runs; inconclusive = weak or mixed curves; inactive = flat fitted curve, though single readings scatter. Where a SMILES comes first, the peptide text is derived from it. The star is where a group is joined. Hexanoyl = CCCCCC(=O)*
Potency is the fitted concentration of half-maximal effect.

The target in the assay is Cytochrome P450 2D6 (Homo sapiens) (UniProt P10635). In words: Cytochrome P450 family 2 subfamily D member 6 (CYP2D6) small molecule antagonists: luciferase biochemical (cell-free) qHTS assay (AID 1645840). Note: nearly all actives have a fitted effect of over 55% in size. To be noted: P450-Glo CYP2D6 enzyme, luciferin luminescence, 1 h; series mostly up to 57.4 µM. The method, then: National Center for Advancing Translational Sciences [NCATS] Assay Overview: Cytochrome P450 (CYP) enzymes are membrane-bound hemeproteins that play a key role in metabolism of drugs and xenobiotics. Assaying the effect of chemicals on CYP isozymes is useful to minimize the adverse drug reactions and toxicities in drug development process. Chemical compounds were tested for their effect on CYP enzyme activities by using P450-Glo (TM) screening systems (Promega Corporation, Madison, WI). These systems provide a luminescent method containing proluciferin substrates and are converted to luciferin products by CYP isozymes. The luciferin products formed are detected with a luciferin detection reagent, and the amount of light produced is proportional to CYP activity. P450-Glo (TM) CYP2D6 screening system (Catalog. No. V9890) was used to detect the compounds that interfere in CYP2D6 activity.
Sequence of Cytochrome P450 2D6 (Homo sapiens) (P10635 whole entry, looked up): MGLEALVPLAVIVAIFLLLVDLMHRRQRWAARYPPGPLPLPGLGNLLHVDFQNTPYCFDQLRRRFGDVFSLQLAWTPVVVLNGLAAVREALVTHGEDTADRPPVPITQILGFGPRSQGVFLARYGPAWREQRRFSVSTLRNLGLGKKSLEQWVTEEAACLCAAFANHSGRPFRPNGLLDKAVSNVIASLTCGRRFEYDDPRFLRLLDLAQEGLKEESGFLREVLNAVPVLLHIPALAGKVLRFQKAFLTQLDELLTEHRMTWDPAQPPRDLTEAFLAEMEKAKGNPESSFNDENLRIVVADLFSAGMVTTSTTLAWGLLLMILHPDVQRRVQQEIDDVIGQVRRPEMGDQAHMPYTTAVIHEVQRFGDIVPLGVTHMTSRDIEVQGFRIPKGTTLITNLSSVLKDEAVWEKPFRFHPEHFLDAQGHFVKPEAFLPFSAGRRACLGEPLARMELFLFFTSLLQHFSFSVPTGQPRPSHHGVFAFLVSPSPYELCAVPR
Assay Protocol Summary: Two ul of enzyme-substrate mix was dispensed into medium binding white/solid 1536-well plates (Greiner Bio-One North America Inc., Monroe, NC) using a Flying Reagent Dispenser (FRD, Aurora Discovery, San Diego, CA). […] The assay plates were incubated at room temperature for 10 min. Then 2 ul of NADPH regeneration solution was added to each well of the assay plates using an FRD and incubated at room temperature for 1 h. The reaction was stopped by adding 4 ul of detection reagent using an FRD and after 20 min incubation at room temperature, the luminescence signal was measured using a ViewLux plate reader (Perkin Elmer, Shelton, CT). Data were expressed as relative luminescence units.
In general terms: qHTS replaces the single test concentration by a dilution series.
As for `CCOC(=O)C(CCc1ccccc1)NC1CCCN2CCCC(C(=O)O)N2C1=O` (stereo not given), the Potency entry is “inactive”.

As for `Cc1oc(S(=O)(=O)N2CCCCC2)cc1NC(=O)Nc1ccccc1`, the Potency is 12 µM (active).

Consider `COc1cccc2c1c(O)c(C(=O)N(C)c1ccc(C(F)(F)F)cc1)c(=O)n2C`, for which the Potency result is “inactive”.

`O=C(Nc1ccc(N2CCC(C(=O)N3CCOCC3)CC2)cc1)c1cnc(Oc2ccccc2)nc1`: the Potency entry was “inactive”.

With `COc1ccnc2[nH]cc(C(=O)C(=O)N3CCN(C(=O)c4ccccc4)CC3C)c12` (stereo not given), the Potency is 3.01 µM (active).

Regarding `O=C(NC/C=C/CN1CCN(c2cccc(Cl)c2Cl)CC1)c1ccc(-c2ccccn2)cc1`, the Potency is 1.2 µM (active).

For the compound `O=C(OC(C(F)(F)F)C(F)(F)F)N1CCN(Cc2cccc(Oc3ccccc3)c2)CC1`, the Potency was 1.51 µM (active).

On to `CC1(C)[C@H]2C[C@H](C/C=C\CCCC(=O)O)[C@@H](NC(=O)c3csc4ccc(O)cc34)[C@@H]1C2`, for which the Potency entry is “inactive”.

For `Cc1ccccc1-n1nc(-c2c(-c3ccc(F)cc3)nn3c2NC[C@@H](CO)C3)ccc1=O`, the Potency result was “inactive”.

As to `N#Cc1cccc(-c2nc(-c3cccnc3)no2)c1`, the Potency was 2.62 µM (active).

For the compound `CCc1nn(CCO)c(CC)c1Oc1cc(C#N)cc(C#N)c1`, the Potency entry is “inactive”.

For the compound `COc1ccc(OC)c(C2C(C#N)=C(N)Oc3n[nH]c(-c4ccc5ccccc5c4)c32)c1` (stereo not given), the Potency is 7.56 µM (active).

As to `CCOC(=O)c1ccc(NC2CCCCC2)c(N)c1`, the Potency is 9.52 µM (active).

As for `Cc1cccc(NC(=O)CN2CCC(c3ccccn3)CC2)c1`, the Potency was 13.5 µM (active).

With `CCC(CC)CC1(C(=O)Nc2ccccc2SC(=O)C(C)C)CCCCC1`, the Potency result is “inactive”.

With `N#Cc1ccc(C2CCCc3cncn32)cc1` (stereo not given), the Potency is 17.5 µM (active).

Consider `Cn1cc(CCn2cnc(-c3cnn(C)c3)c2-c2ccc(C#N)cc2)cn1`, for which the Potency result is “inactive”.

Regarding `CC[C@@H](C)[C@H](N)C(=O)N1Cc2ccccc2C1`, the Potency was 13.5 µM (active).

`CC1(C)CC=C(C#Cc2ccccc2)c2cc(/C=C/c3ccc(C(=O)O)cc3)ccc21`: the Potency entry is “inactive”.

As for `CC(=O)Nc1cccc2c1c(Sc1ccc(Cl)cc1)c(C)n2CC(=O)O`, the Potency result was “inactive”.

With `CCCN(CCN1CCN(c2ccccc2OC)CC1)C1CCc2ncsc2C1` (stereo not given), the Potency is 1.9 µM (active).

Take `CCCNCCOc1ccc(NC(=O)c2c[nH]c3c2C(=O)CCC3)cc1F`: the Potency entry was “inactive”.

`CCC[C@H](N[C@@H](C)C(=O)N1[C@H](C(=O)O)C[C@@H]2CCCC[C@@H]21)C(=O)O`: the Potency entry was “inactive”.

As for `Cc1ncc(NC(=O)c2ccc(CN3CCN(C)CC3)c(C(F)(F)F)c2)cc1Nc1nccc(-c2cccnc2)n1`, the Potency is 10.7 µM (active).

On to `Cc1nc2cc(-c3cc(F)cc(C#N)c3)ccc2s1`, for which the Potency result is “inactive”.

As for `c1cc(-c2cc(C3CCNCC3)[nH]n2)ccn1`, the Potency is 15.1 µM (active).

On to `CCCCNc1nc(N)c2[nH]c(=O)n(Cc3ccc(OCCN(C)C)nc3)c2n1`, for which the Potency entry is “inactive”.

On to `Cc1oc2nc3c(c(NC(=O)CN4CCCC4=O)c2c1C)CCCC3`, for which the Potency entry is “inactive”.

As to `CCCCCC(=O)N1CCC[C@H]1C(=O)N[C@@H](Cc1ccc(O)cc1)C(=O)OC` (Hexanoyl-Pro-Tyr-OMe), the Potency entry was “inactive”.

For the compound `CCOC(=O)COc1ccc2c(c1)C[C@@H](NC[C@H](O)c1cccc(Cl)c1)CC2`, the Potency is 0.756 µM (active).

Regarding `COc1ccc(NC(=O)c2ccc(-c3ccc(C(N)=O)cc3C)cc2)cc1N1CCN(C)CC1`, the Potency result was “inactive”.

As to `COc1ccc(-n2c(SCC#N)nc3sc4c(c3c2=O)CCCC4)cc1`, the Potency result is “inactive”.

Regarding `CCCCS(=O)(=O)NC(Cc1ccc(OCCCCC2CCNCC2)cc1)C(=O)O` (stereo not given), the Potency result is “inactive”.

Turning to `CCNC(=O)OC1CCN(c2nncc3cc(OC)c(OC)cc23)CC1`, the Potency is 16.9 µM (active).

`COc1cc(Cc2cnc(N)nc2N)c(C(C)C)cc1OC`: the Potency entry was “inactive”.

Take `COc1ccc(Oc2c(Cl)cnn(C3c4ccccc4-c4ccccc43)c2=O)cc1`: the Potency result is “inactive”.

For `Cc1ccc(Nc2nnc(-c3ccc([N+](=O)[O-])cc3)o2)cc1Cl`, the Potency result is “inactive”.

Take `Cc1onc(-c2c(Cl)cccc2Cl)c1CC(=O)NCc1ccc(OCC(F)(F)F)nc1`: the Potency is 19 µM (active).

Take `O=C(Cn1c2ccccc2c2nc3n(c(=O)c21)CCS3)N1CCCC1`: the Potency result is “inactive”.

As to `CC(C)NC(=O)c1ccc(C#Cc2ccncc2)cn1`, the Potency result was “inactive”.

The values above are taken from PubChem BioAssay (NCATS).
